According to PMC4336329 (PLoS ONE, 2015):
Among all 310,000 compounds or so, about 2,200 (0.71%) showed an effect of 50% or more. The effect is printed as a negative number. What follows is part of a selection rich in strong results, with near analogues and random picks from the rest.

biological target: human ether-à-go-go-related gene (hERG) potassium channel (human, UniProt Q12809); experiment: primary screen, population patch clamp on CHO cells stably expressing hERG; higher = less effect of the substance
Sequence (Q12809 whole entry, looked up): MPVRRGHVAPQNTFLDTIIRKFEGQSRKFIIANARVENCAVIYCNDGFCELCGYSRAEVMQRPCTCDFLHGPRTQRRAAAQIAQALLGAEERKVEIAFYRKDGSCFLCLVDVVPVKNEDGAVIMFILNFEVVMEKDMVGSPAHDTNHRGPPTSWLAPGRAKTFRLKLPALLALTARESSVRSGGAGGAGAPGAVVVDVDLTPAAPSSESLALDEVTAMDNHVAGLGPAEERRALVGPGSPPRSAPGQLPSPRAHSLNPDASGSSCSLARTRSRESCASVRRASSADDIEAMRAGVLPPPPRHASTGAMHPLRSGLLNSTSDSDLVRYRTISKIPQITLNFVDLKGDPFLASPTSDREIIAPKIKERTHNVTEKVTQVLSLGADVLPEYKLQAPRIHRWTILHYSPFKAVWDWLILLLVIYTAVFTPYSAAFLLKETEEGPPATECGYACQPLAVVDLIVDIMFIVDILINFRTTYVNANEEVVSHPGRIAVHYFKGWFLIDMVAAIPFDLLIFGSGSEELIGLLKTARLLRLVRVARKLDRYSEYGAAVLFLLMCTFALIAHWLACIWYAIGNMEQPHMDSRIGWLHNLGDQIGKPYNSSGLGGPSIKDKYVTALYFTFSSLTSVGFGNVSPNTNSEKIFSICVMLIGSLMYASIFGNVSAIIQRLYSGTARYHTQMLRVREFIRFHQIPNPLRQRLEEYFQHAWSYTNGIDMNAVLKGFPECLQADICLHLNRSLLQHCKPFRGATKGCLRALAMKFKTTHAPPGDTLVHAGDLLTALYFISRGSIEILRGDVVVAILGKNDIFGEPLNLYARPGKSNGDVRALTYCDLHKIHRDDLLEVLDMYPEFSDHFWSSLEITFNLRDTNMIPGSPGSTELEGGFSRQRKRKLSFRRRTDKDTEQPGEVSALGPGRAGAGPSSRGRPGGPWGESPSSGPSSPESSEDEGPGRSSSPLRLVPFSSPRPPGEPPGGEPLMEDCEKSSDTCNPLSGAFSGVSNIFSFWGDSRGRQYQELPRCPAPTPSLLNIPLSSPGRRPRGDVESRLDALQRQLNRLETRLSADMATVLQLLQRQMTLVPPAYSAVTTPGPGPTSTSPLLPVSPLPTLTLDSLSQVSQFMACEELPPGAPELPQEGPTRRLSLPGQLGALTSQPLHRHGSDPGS

Row | Structure (SMILES) | hERG current change (%, negative = inhibition) at 1uM [%]
1 | O=C1CCN(CCc2ccccc2)CCN1[C@H](CSc1ccc(Br)cc1)c1ccccc1 | -18.8
2 | COc1ccc(C2c3ccc(O)cc3Oc3ncn4nc(-c5ccncc5)nc4c32)cc1OC (stereo not shown) | -0.788
3 | Fc1cccc(Cl)c1CSc1ccc2nnc(-c3ccccn3)n2n1 | 1.37
4 | CCCCNC(=O)c1cc2c(=O)n3cccc(C)c3nc2n(Cc2ccccc2)c1=N | -80.7
5 | Cn1cccc1Cc1nnc(SCC(=O)N2CCCC2)n1CCc1ccccc1 | 10.7
6 | Cn1c(SCCCC(=O)c2ccc(Br)cc2)nnc1-c1ccncc1 | -51.1
7 | Cc1c(C)c2ccc(OCC(=O)NCCCn3ccnc3)c(C)c2oc1=O | -11.1
8 | COc1ccccc1OCC(=O)Nc1ccccc1C(=O)NC1CC1 | 1.98
9 | O=C(CN1CCN(Cc2ccc3c(c2)OCO3)CC1)Nc1ccc(F)cc1 | -82.6
10 | Cc1nn(C(C)C(=O)Nc2ccc(Cl)cn2)c(C)c1[N+](=O)[O-] (stereo not shown) | 2.84
11 | CCCN1CCC(=O)N([C@H](CSc2ccccc2)CC(C)C)CC1 | -31.8
12 | CCc1ccc(NC(=O)Nc2cccs2)cc1 | 21.2
13 | COc1ccc(C(=O)N2CCN(Cc3ccccc3[N+](=O)[O-])CC2)cc1.O=C(O)C(=O)O | -20.9
14 | N=c1c(C(=O)NCC2CCCO2)cc2c(=O)n3ccccc3nc2n1Cc1ccccc1 (stereo not shown) | -72.3
15 | CCCSC1=C(C#N)C(c2ccc(Cl)cc2Cl)CC(=O)N1 (stereo not shown) | 11.8
16 | COc1cccc(NC(=O)CN2CCN(S(=O)(=O)c3ccc(F)cc3)CC2)c1 | 4.16
17 | OCCC1CN(Cc2cc3ccccc3o2)CCN1Cc1ccc(F)cc1 (stereo not shown) | 15.2
18 | CC1CCc2c(sc3nc(CN4CCN(S(=O)(=O)c5ccccc5[N+](=O)[O-])CC4)[nH]c(=O)c23)C1 (stereo not shown) | -0.366
19 | C/C=C\C(=O)Nc1cccc(C2=NOC3(C2)C[C@@H](C(N)=O)N(C(=O)c2ccccc2)C3)c1 (stereo partly shown) | 11.6
20 | Cc1oc(-c2ccoc2)nc1CN(CC1CCC(=O)N1)C(C)C (stereo not shown) | 11.6
21 | O=C(O)C1CC=CCC1C(=O)N1CCCC1 (stereo not shown) | -1.33
22 | Clc1ncc(CSc2ccccc2)s1 | 5.7
23 | COc1ccc(-c2cc(C)no2)cc1S(=O)(=O)Nc1cccc(C)c1 | 15.5
24 | COCCn1nnnc1C(c1ccc(OC)cc1OC)N1CCN(c2ccccc2)CC1 (stereo not shown) | -54.1
25 | COc1ccc(C(=O)NC2CCCc3ccccc32)cc1OC1CCN(C(C)=O)CC1 (stereo not shown) | 3.31
